About 83,000 compounds went through this panel and 20% of them were active in at least one assay; those are over-represented in the sample as a whole.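 Activity criterion: percent growth below 10, measured after cells in 96-well plates were exposed to a single compound concentration for 48 hours.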 The source made the active and inactive calls.
What follows are compounds tested on HL-60(TB) leukemia (assay: NCI-60 one-dose screen, 48 h (100 = growth as untreated, 0 = no growth, -100 = all killed)). Settings: 10 µM unless noted.
For `NCCN1CCN(c2nc(-c3ccccc3)nc3nc(-c4ccccc4)oc23)CC1`, the growth was -5.94% (active). `O=C(CSc1nnc(-c2cccs2)n1-c1ccccc1)Nc1ccccc1F` was tested, and the growth was 66.3% (inactive). For `CCCC(=O)NC(c1cccnc1)c1cc(C)c2cccnc2c1O` (stereo not given), the growth was 1.38% (active). For `O=C(NNc1nc2cc(F)cc(F)c2n2cccc12)c1ncccn1`, the growth was -2.92% (active). With `CNCCN(C)c1ccc(Nc2cc(NC3CC3)n3ncc(C#N)c3n2)cc1NC(C)=O` the growth was -7.57% (active). With `CCOC(=O)c1ccc(NC2=CC(=O)C(C)=C(C)C2=O)cc1` the growth was 53% (inactive). In the case of `CN1CCN(Cc2ccc(NC(=O)c3cncc(C#Cc4cnc5ccc(OCC6COC6)nn45)c3)cc2C(F)(F)F)CC1`, the growth is reported as -42.8% (active). In the case of `N#Cc1c(-c2cccs2)cc(-c2cnccn2)nc1SCC(=O)N/N=C/c1cccs1`, the growth is reported as 96.2% (inactive). For `O=C(N/N=C/c1ccco1)c1[nH]c2ccc(Br)cc2c1-c1ccccc1`, the growth was -28.4% (active). `CC(C)(C)n1nnnc1C(Nc1nccs1)c1cc2cccc3ccc4cccc1c4c32` (stereo not given) was tested, and the growth was 90.2% (inactive). In the case of `O=C(c1ccc(O)cc1)[C@@H]1[C@@H]2CCCN2[C@@]2(C(=O)N(C(=O)c3ccc(F)cc3)c3ccccc32)[C@H]1c1ccc(F)cc1`, the growth is reported as 78.6% (inactive). With `N#Cc1cccc(CN2CCC3=C(C2)C(=O)N(Cc2ccc(Cl)cc2)C2=NCCN23)c1` the growth was 16.2% (inactive). With `O=C(c1ccc(O)c(C(=O)N2Cc3ccc(OCCC[P+](c4ccccc4)(c4ccccc4)c4ccccc4)cc3C2)c1)N1Cc2cccc(F)c2C1` the growth was 57.8% (inactive). `C#CCOc1ccc(-c2csc(NC(=O)C=C)n2)cc1NS(=O)(=O)c1cccc2c(N(C)C)cccc12` was tested, and the growth was -4.97% (active). With `CC(Nc1ncnc2ccc(-c3cnc4cnccn34)cc12)c1ccccc1` (stereo not given) the growth was 52.4% (inactive). `Nc1nc(N)c2c(n1)NC(c1ccc(C(F)(F)F)cc1)CC(c1ccc(Nc3nc(NCCO)nc(Nc4ccc(Cl)cc4)n3)cc1)=N2` (stereo not given) was tested, and the growth was -28.3% (active). For `Cc1[nH]c(C(=O)Nc2ccccc2OCc2cccc(C(=O)NC3CCCNC3)c2)c(Cl)c1Cl` (stereo not given), the growth was -53.9% (active). In the case of `CCNCCOc1ccc(/C(=C(/CC)c2ccc(Cl)cc2)c2ccc(OCCCN(C)C)cc2)cc1`, the growth is reported as -61.5% (active). In the case of `O=C(/C=C/c1ccc(F)cc1)c1ccc(O)cc1`, the growth is reported as 81.9% (inactive). With `Oc1[nH]c2ccccc2c1Nn1c(N=N/C=c2/ccc3c(c2)C=NN=3)n[nH]c1=S` the growth was 139% (inactive). In the case of `C#CCn1cccc1CNc1ccc(OC)cc1`, the growth is reported as -63.1% (active). `CN(c1ccc(F)cc1)S(=O)(=O)c1ccc(-c2cnc(C3CC3)o2)cc1` was tested, and the growth was -15.8% (active). In the case of `CC(C)=CCc1c(O)c(CC=C(C)C)c2c(c1O)C(=O)C1=C[C@@H]3C[C@H]4C(C)(C)O[C@@](C/C=C(\C)C(=O)O)(C3=O)[C@@]14O2`, the growth is reported as -14.1% (active). With `O=S(=O)(Nc1ccc(I)c(Cl)c1)c1ccc(-c2cnc(C3CC3)o2)cc1` the growth was -1.6% (active). `CS(=O)(=O)c1ccc(-n2cc(/C=N/O)c(-c3ccccc3)n2)cc1` was tested, and the growth was -45.8% (active). In the case of `O=C(Nc1cccc(-c2nc(-c3ccc(NC(=O)c4cccnc4)cc3Cl)no2)c1)Nc1ccc(NC(=O)C2CC2)c(C(F)(F)F)c1`, the growth is reported as -41.5% (active). `O=C1CCCc2nc(Nc3ccc(S(=O)(=O)Nc4ccc([N+](=O)[O-])cc4)cc3)ncc21` was tested, and the growth was 110% (inactive). `NS(=O)(=O)c1ccc(Nc2nc(N/N=C/c3ccc(Cl)cc3)nc(Nc3ccccc3)n2)cc1` was tested, and the growth was 72.5% (inactive). `CCOC(=O)c1ccc(NC2=C(Cl)C(=O)c3nc(C)ccc3C2=O)cc1` was tested, and the growth was 47.5% (inactive). `Nc1cc(C(=O)N/N=C\c2ccc(OC(F)F)c(OC3CCCC3)c2)nn1CC(O)c1ccccc1` (stereo not given) was tested, and the growth was 91.3% (inactive). `NS(=O)(=O)c1cccc(Nc2nc(SCC(=O)c3ccc(Cl)cc3)nc3c2CCC3)c1` was tested, and the growth was 111% (inactive). For `CCC1=Cc2cc(OC)ccc2OC12C=Cc1cc(OC)ccc1O2` (stereo not given), the growth was -1.93% (active). With `Cn1cc(C2=C(c3coc4cc(Br)ccc34)C(=O)NC2=O)c2ccccc21` the growth was 44.5% (inactive). With `ClC(Cl)c1nc(-c2ccco2)n2nc(-c3ccccc3)cc2n1` the growth was -24.4% (active). For `N#Cc1nc(-c2ccccc2)oc1N1CC[C@@H](CO)C1`, the growth was 90.6% (inactive). `N/C(=N\OC(=O)CSc1nc2ccccc2s1)c1ccc(Cl)cc1` was tested, and the growth was 108% (inactive). In the case of `O=C(/C=C/c1cn(-c2ccccc2)nc1-c1ccc(Cl)cc1)c1cc2ccccc2oc1=O`, the growth is reported as 85.6% (inactive). For `O=C(N/N=C/c1ccc([N+](=O)[O-])o1)c1[nH]c2ccc(Br)cc2c1-c1ccccc1`, the growth was -42.1% (active). `O=C1Nc2cc(Cl)ccc2/C1=C\c1ccc(OCc2ccc(Br)cc2F)cc1` was tested, and the growth was 66.2% (inactive). In the case of `CNc1sc(S(=O)(=O)NC)nc1S(=O)(=O)c1ccc(C)cc1`, the growth is reported as 101% (inactive).

— PubChem BioAssay (NCI)
